Laboratory results: publication PMC4336329 (PLoS ONE, 2015)
The campaign covered roughly 310,000 compounds. About 14,000 (4.5%) showed an effect of 50% or more. Effects have a minus sign here. For the sample, strong results were picked, then their nearest neighbours and some compounds at random.

biological target: human ether-à-go-go-related gene (hERG) potassium channel (human, UniProt Q12809); experiment: primary screen, population patch clamp on CHO cells stably expressing hERG; higher = less effect of the substance
Sequence (Q12809 whole entry, looked up): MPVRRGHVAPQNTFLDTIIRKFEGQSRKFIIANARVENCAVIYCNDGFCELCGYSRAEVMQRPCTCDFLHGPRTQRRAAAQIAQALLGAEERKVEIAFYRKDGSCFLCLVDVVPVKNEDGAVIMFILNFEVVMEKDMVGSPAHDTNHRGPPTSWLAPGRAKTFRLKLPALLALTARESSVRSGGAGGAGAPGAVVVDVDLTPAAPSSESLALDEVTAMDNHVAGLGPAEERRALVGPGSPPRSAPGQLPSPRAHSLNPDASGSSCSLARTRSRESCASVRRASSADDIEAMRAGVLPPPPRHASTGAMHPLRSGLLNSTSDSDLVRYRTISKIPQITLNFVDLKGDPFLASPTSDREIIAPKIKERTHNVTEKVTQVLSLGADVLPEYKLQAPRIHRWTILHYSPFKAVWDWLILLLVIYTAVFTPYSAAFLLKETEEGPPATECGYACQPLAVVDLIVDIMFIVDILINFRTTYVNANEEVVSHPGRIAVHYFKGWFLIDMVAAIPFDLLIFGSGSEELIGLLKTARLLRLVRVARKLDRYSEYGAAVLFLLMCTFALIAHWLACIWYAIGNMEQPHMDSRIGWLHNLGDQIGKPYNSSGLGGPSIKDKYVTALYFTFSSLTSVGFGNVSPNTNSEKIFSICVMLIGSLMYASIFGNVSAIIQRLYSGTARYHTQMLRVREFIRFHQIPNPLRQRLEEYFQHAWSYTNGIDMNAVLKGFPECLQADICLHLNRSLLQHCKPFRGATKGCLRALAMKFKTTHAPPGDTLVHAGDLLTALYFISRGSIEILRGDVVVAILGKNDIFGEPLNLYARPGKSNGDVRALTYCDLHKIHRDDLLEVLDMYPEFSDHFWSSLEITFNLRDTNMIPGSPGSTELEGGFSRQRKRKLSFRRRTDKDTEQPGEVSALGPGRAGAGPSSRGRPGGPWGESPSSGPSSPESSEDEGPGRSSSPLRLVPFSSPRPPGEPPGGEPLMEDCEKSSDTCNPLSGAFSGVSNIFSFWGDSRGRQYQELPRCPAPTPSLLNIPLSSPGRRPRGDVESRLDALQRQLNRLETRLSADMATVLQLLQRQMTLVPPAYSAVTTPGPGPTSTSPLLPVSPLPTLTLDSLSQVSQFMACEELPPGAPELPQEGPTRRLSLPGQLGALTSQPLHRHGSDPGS
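Also: peak tail current of the secondary pulse compared with the same well before compound.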

Compound | hERG current change (%, negative = inhibition) at 10uM [%]
CCO[C@@H]1OC(C(=O)NCc2nc3ccccc3[nH]2)=C[C@H](c2csc3ccccc23)[C@H]1CCCO | -34.1
Cc1ccc(NC(=O)CSc2nnc(CNC(=O)c3ccccc3F)o2)cc1 | 2.03
COc1cc(OC)cc(C(=O)NC(=S)Nc2ccc3[nH]c(=O)[nH]c3c2)c1 | -27
COc1cccc(C(=O)NNS(=O)(=O)c2ccc(F)cc2)c1 | 9.31
O=C(N/C(=C/C=C/c1ccccc1)C(=O)N1CCOCC1)c1ccccc1Cl | -16.6
COc1ccc(-c2nnn(Cc3nn[nH]n3)n2)cc1OC | 3.25
COc1ccc(NC(C)=O)cc1S(=O)(=O)N1CCN(C(=O)c2ccccc2F)CC1 | -7.16
Cc1ccc2oc(C(=O)N3CCC(C(N)=O)(N4CCCCC4)CC3)c(C)c2c1 | -27
CCCCN(C(=O)C1CCC1)c1c(N)n(CC(C)C)c(=O)[nH]c1=O | 1.74
Cc1nc2c(ccc3nc(NC(=O)c4ccc5c(c4)OCCO5)sc32)s1 | -74.3
COC(=O)CSc1nnc(CNC(=O)c2ccc(S(=O)(=O)N3CCOCC3)cc2)n1C | 23.7
Cc1ccc(CCNC(=O)C2CCCN(c3ncnc4c3nc3n4CCCCC3)C2)cc1 (stereo not shown) | -28.7
COc1cc(S(=O)(=O)N2CCCCC2)ccc1NC(=O)c1ccccc1Cl | -24.6
Cc1ccc(N2CC(C(=O)N3CCc4ccccc4C3)CC2=O)cc1 (stereo not shown) | -44.5
CC(NC(=O)/C(C#N)=C/c1ccc(Cl)c([N+](=O)[O-])c1)c1ccccc1 (stereo not shown) | 4.7
Cc1ccc(-c2nc(C#N)c(NCCCn3ccnc3)o2)cc1 | -21.9
Cn1c(=O)c2c(ncn2CC(=O)N2CCN(c3ccc([N+](=O)[O-])cc3)CC2)n(C)c1=O | -72
COc1ccccc1N1C(=O)c2ccc(C(=O)Nc3cccc(C(C)=O)c3)cc2C1=O | 1.69
CCCN1CCC(NCc2cn(C)nc2-c2ccc(Oc3ccccc3)cc2)CC1 | -66.1
Cc1ncc(CN2CCC(CO)(CCOc3ccccc3)CC2)s1 | -70.1
CC(=O)N1CCN(C(=O)CCc2nc3ccccc3c(=O)[nH]2)CC1 | 2.7
COc1ccc(-c2noc3c2-c2nc(-c4cccc(C)c4)sc2CC3)cc1 | 7.57

Compound | hERG current change (%, negative = inhibition) at 10uM [%]
Cc1ccccc1C(=O)NC1CCN(CC(=O)NCc2cccs2)CC1 | 6.14
O=C(Nc1ccc2c(c1)OCO2)c1ccc(COc2ccc3c(c2)CCC3)o1 | 5.22
Cc1ccc2c(Cl)cc(Cl)c(OCc3c(C)noc3C)c2n1 | 8.92
CC(/C=N/NC(=O)c1nn(C)c(C)c1Br)=C\c1ccccc1 | -53.8
CCN(CC)C(=O)Oc1nnc(SC(C)C)n1-c1ccc(Cl)c(Cl)c1 | -7.2
COC(=O)C1=C(c2ccc(OC(F)(F)F)cc2)C[C@@H]2CC[C@H]1N2C(=O)N1CCC(O)CC1 | -36.2
CC1CN(S(=O)(=O)c2ccc(C(=O)N(CCCN(C)C)c3nc4c(Cl)cccc4s3)cc2)CC(C)O1.Cl (stereo not shown) | -36.7
Clc1ccc(CO/N=C/c2cccs2)cc1 | 12.4
CCOc1ccc2oc(C(=O)NCc3ccccc3CN3CCCC3)c(C)c2c1 | -66.2
CCn1c(N2CCN(CC(=O)c3c(C)n(C)c4ccc(OC)cc34)CC2)nc2c1c(=O)[nH]c(=O)n2C | 3.19
COc1ccc(CNC(=S)Nc2ccc(OC)cc2)cc1 | 3.09
Cc1ccc(C(C)NC(=O)C23CC4CC(CC(C4)C2)C3)cc1 (stereo not shown) | 11.4
CN1CCN(c2nc(-c3cccc([N+](=O)[O-])c3)nc3ccccc23)CC1 | -48.4
O=C(COC(=O)/C=C/c1ccc(S(=O)(=O)N2CCOCC2)cc1)NC1CCCCCCC1 | 32.2
COC(=O)c1[nH]c2cccc(OC)c2c1NC(=O)CN1CC2(C)CC1CC(C)(C)C2 (stereo not shown) | 9.92
c1ccc(C2(CNc3ccccn3)CCCC2)cc1 | -70.3
Br.CCCn1c(=N)n(CC(=O)c2ccc([N+](=O)[O-])cc2)c2ccccc21 | -78.5
CN(c1ccccc1)S(=O)(=O)c1ccc(Cl)nc1 | 10.8
COc1cccc(NC(=O)Cn2cc(C(=O)C3CC3)c3ccccc32)c1 | 0.319
CCCc1cc(=O)c2c(O)cccc2o1 | 5.41
CC(C)n1c(N2CCN(S(=O)(=O)c3cccc([N+](=O)[O-])c3)CC2)nc2ccccc21 | -71
CC(=O)Nc1ccc(S(=O)(=O)Nc2nc3ccccc3nc2Nc2cccc(S(N)(=O)=O)c2)cc1 | 10.3

Compound | hERG current change (%, negative = inhibition) at 10uM [%]
O=C(OCCN=C1NS(=O)(=O)c2ccccc21)C1CC(=O)N(c2ccc(Cl)cc2)C1 (stereo not shown) | -7.04
CCOC(=O)CNc1nc(Cl)nc(Nc2ccc(OC)cc2OC)n1 | 19.2
[O-][N+]1=C(c2cccs2)CN(O)C1 | 8.57
COc1ccccc1/C=N/NC(=O)c1cccc(OC(F)(F)C(F)F)c1 | -9.51
Cc1ccc(C(=O)CCC(=O)NCc2ccc(Cl)cc2)cc1 | -8.52
CCOC(=O)c1c(CN2CCCCC2C)oc2ccc(OC)cc12.Cl (stereo not shown) | -58.9
CCCCOC(=O)n1c(SCC(=O)N(CC)CC)nc2ccccc21 | -34.7
COCCN=c1scc(-c2cccs2)n1/N=C(\C)c1ccco1 | -2.51
CCOC(=O)c1ccc(-n2c(CN3CCOCC3)nc3ccc([N+](=O)[O-])cc3c2=O)cc1 | 1.65
Cc1ccc(S(=O)CCNC(=O)Cc2ccc(Cl)cc2)cc1 (stereo not shown) | -8.83
FC(F)(F)c1cccc(CNC2c3ccccc3-c3ccccc32)c1.O=C(O)C(=O)O | 20.4
COC1CCCN(C(=O)c2ccc(OC3CCN(CCc4ccccc4)CC3)cc2)C1 (stereo not shown) | -11.6
CC1=CC(C)(C)NC(=S)N1c1cc(C)cc(C)c1 | 10.5
c1coc(CNc2nc3ccccc3s2)c1 | 11.1
CN1CCN(c2c(F)cc([N+](=O)[O-])c(N)c2Br)CC1 | -45.3
O=C(CCCOc1ccc(Cl)cc1)Nc1nncs1 | -28.9
CC(=O)OC[C@H]1O[C@@H](Sc2cccc3cccnc23)[C@H](OC(C)=O)[C@@H](OC(C)=O)[C@@H]1OC(C)=O | -11.4
C=CCSc1nc2c(c(-c3ccsc3)c1C#N)CN(C)CC2 | -65.2
COc1cccc(CNc2nc3nc(C)c(Cl)c(C)n3n2)c1 | -57.9
CC1CCCCN1CCNC(=O)c1cc2c(-c3ccccc3F)nn(C)c2s1 (stereo not shown) | -56.1
COc1cc2nc(CN3CCN(S(=O)(=O)c4c(F)cccc4F)CC3)[nH]c(=O)c2cc1OC | -33.4
O=C(NC1CCCC1)c1cccc(Cl)c1 | 29.8

Compound | hERG current change (%, negative = inhibition) at 10uM [%]
COc1ccc(-n2cnnc2SCC(=O)NC2CCS(=O)(=O)C2)cc1 (stereo not shown) | 8.52
CNCCc1c[nH]c2ccccc12 | 6.05
COc1cccc(C(=O)Nc2cc(-c3cn4cccnc4n3)ccc2C)c1 | -12
COCCN(Cc1cn(C)nc1-c1ccccc1F)C(C)C | 15.5
Cc1cccc(C(=O)NNC(=O)c2ccc(O)cc2)c1 | -2.31
CCOC(=O)c1c(-c2ccccc2)csc1NC(=O)c1cc(S(=O)(=O)N2CCOCC2)ccc1C | 2.23
Cc1oc(-c2ccccc2F)nc1CN1CCC(C(=O)NCc2cccnc2)CC1 | -26.7
COCCNC(=S)NN(c1ccccc1)c1ccccc1 | -1.18
COCCn1c(C)cc(C(=O)COc2ccc(N(C)S(=O)(=O)c3ccc(C)cc3)cc2)c1C | -19.9
CN(CC(=O)Nc1ccccc1C(F)(F)F)C(=O)CC1OC(=O)c2ccccc21 (stereo not shown) | 9.27
Cc1occc1C(=O)n1nnc2ccccc21 | -7.48
COc1cc(SC)ccc1C(=O)N1CCN(c2ccc(O)cc2)CC1 | -34.2
CCOC(=O)c1ccc(N2C(=O)CC(C3CCCO3)C2=O)cc1 (stereo not shown) | -11.2
C[n+]1ccccc1/C=C1\Sc2ccccc2N1CCO.[I-] | -2.79
CC[C@H]1CN(C)CCc2c([nH]c3ccccc23)C(=O)C[C@@H]1/C(=C\OC)C(=O)OC | -69.5
COc1ccccc1CNC(=O)c1cc2c(s1)CS(=O)(=O)C2 | 10.3
CC1(C)N([O-])C(c2cccs2)=C[N+]1=O | -7.12
O=C(/C=C/c1ccc2c(c1)OCO2)c1c(O)n(CCc2ccccc2)c(=O)[nH]c1=O | 1.79
COC(=O)C1=C(C)Nc2c(c(=O)n(C)c(=O)n2C)C1c1cccnc1 (stereo not shown) | -2.61
N#Cc1ccc(OCC(O)CN2CCN(CC(O)COc3ccc(C#N)cc3)CC2)cc1 (stereo not shown) | -86.1
O=C(COc1ccccc1)N1CCN(c2ccc([N+](=O)[O-])c(N3CCCCC3)c2)CC1 | -13.6
COc1ccc(C2=CC(=O)CC(c3ccc(F)cc3)C2)cn1 (stereo not shown) | -61.1
